From PubChem BioAssay (Tox21)
Records with an inconclusive call do not appear. Entries that show only a call come without a potency. The source made the active and inactive calls. Unless noted, calls follow the shape of the full dose curve.

Experiments:
[1] = Nuclear factor erythroid 2-related factor 2/antioxidant responsive element (Nrf2/ARE) small molecule agonists: qHTS cell viability counter screen in human keratinocytes (AID 1919968; active = well fitted curve in the direction sought with a large enough effect in the repeat runs; an effect the other way counts as inactive or inconclusive; also: nearly all actives have a fitted effect of over 55% in size; also: potency is read from the fitted curve at half-maximal effect)
Method in brief: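 CellTiter-Fluor fluorescence, read 1 h after reagent, gave viability in the same wells as the ARE-luciferase assay. KeratinoSens cells (1,500/well) had 23 h compound exposure at 37 C/5% CO2 following 5 h plating.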

[2] = target: KiSS-1 receptor (Homo sapiens) (UniProt Q969F8); test: Human kisspeptin (KISS1R) small molecule agonists, calcium flux assay in KISS1R-HEK293 cells (AID 1920064; active = well fitted curve in the direction sought with a large enough effect in the repeat runs; an effect the other way counts as inactive or inconclusive)
Sequence of KiSS-1 receptor (Homo sapiens) (Q969F8 whole entry, looked up): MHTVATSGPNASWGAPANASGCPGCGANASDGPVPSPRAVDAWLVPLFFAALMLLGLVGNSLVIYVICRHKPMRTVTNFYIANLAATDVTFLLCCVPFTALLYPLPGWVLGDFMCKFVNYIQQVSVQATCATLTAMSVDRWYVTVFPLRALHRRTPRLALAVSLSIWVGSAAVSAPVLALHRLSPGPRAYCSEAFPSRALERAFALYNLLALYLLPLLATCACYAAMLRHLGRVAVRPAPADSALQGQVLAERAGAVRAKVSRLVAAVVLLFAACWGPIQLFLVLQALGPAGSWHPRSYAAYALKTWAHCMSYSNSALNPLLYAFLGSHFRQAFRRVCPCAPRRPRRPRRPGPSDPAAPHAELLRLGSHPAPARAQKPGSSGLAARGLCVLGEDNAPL
Method in brief: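 Agonist mode: intracellular calcium rise tracked at 1 s intervals over 3 min (480/540 nm) immediately after compound addition to dye-loaded KISS1R-HEK293 stable cells. Each compound tested at 15 concentrations in triplicate.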

[3] = G protein-coupled receptor (GPCR) small molecule agonists, calcium flux assay: HEK293 wild type cell line counter screen (AID 1920065)
Method in brief: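 Calcium flux counter screen: compound added in agonist mode at 15 concentrations in triplicate to dye-loaded parental HEK293 cells. Fluorescence (480/540) read kinetically for 3 min; ATP served as positive control.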

[4] = p53 small molecule agonists, cell-based qHTS assay with human liver microsomes (AID 1963577);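 also: p53 response element beta-lactamase reporter cells with liver microsomes plus NADPH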
Method in brief: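 HLM-supplemented p53RE-bla reporter assay: 16 h compound exposure at 37 C, microsomes and NADPH each 0.5 mg/mL final, read by fluorescence intensity.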

[5] = p53 small molecule agonists, cell-based qHTS assay with rat liver microsomes (AID 1963578)
Method in brief: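 Quantitative HTS of the Tox21 10K library: p53RE-bla cells, rat liver microsomes plus NADPH at 0.5 mg/mL final each, 16 h at 37 C, beta-lactamase fluorescence detection.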

[6] = p53 small molecule agonists, cell-based qHTS assay with human liver microsomes: qHTS cell viability counter screen (AID 1963579); also: nearly all actives have a fitted effect of over 45% in size; also: potency is read from the fitted curve at half-maximal effect
Method in brief: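 Viability of p53RE-bla cells is measured as CellTiter-Glo luminescence following a 16 h, 37 C incubation with compound, liver microsomes from human donors and NADPH.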

[7] = p53 small molecule agonists, cell-based qHTS assay with rat liver microsomes: qHTS cell viability counter screen (AID 1963580); also: nearly all actives have a fitted effect of over 45% in size
Method in brief: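 Cytotoxicity counter screen: intracellular ATP read by CellTiter-Glo luminescence in the p53 reporter wells. HCT-116 p53RE-bla cells were treated for 16 h at 37 C alongside rat liver microsomes and NADPH, each 0.5 mg/mL final.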

[8] = p53 small molecule agonists, cell-based qHTS assay: qHTS cell viability counter screen (AID 1963581); also: nearly all actives have a fitted effect of over 45% in size
Method in brief: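 Counter screen read by CellTiter-Glo luminescence (ATP content, 30 min at room temperature), run in the same wells as the beta-lactamase reporter read. HCT-116 p53RE-bla cells saw compounds for 16 h at 37 C.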

[9] = p53 small molecule agonists, cell-based qHTS assay (AID 1963582; active = well fitted activation curve with a large enough effect in the signal ratio in the repeat runs, not every such curve was filed as active; the % refers to the signal ratio)
Method in brief: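 Read-out is beta-lactamase FRET fluorescence after 2 h at room temperature with LiveBLAzer B/G substrate. p53 response element-bla cells were treated 16 h at 37 C with compounds in DMSO, added 5 h after seeding.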

[10] = target: 5-hydroxytryptamine receptor 2A (Homo sapiens) (UniProt P28223); test: 5-hydroxytryptamine receptor 2A (HTR2A) small molecule antagonists, cell-based qHTS assay (AID 1963586); also: nearly all actives have a fitted effect of over 45% in size; also: potency is read from the fitted curve at half-maximal effect
Sequence of 5-hydroxytryptamine receptor 2A (Homo sapiens) (P28223 whole entry, looked up): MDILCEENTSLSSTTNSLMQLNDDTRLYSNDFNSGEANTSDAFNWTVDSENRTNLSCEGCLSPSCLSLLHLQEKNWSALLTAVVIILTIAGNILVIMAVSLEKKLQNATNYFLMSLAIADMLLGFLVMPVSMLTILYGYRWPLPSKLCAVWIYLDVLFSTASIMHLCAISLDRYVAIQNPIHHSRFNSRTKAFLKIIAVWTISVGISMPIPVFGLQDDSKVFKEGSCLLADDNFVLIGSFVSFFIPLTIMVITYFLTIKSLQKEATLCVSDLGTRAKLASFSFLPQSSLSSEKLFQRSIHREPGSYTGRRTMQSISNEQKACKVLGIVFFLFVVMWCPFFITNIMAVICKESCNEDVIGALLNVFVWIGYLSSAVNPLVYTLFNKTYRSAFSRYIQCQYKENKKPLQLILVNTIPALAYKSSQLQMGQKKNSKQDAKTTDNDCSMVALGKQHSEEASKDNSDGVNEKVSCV
Method in brief: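 CHO cells stably expressing human HTR2A were plated for 18 h at 37 C, then loaded with calcium dye for 1 h. Compounds were preincubated 5 min at room temperature before DOI (4 nM solution) was added. Kinetic fluorescence was read for 3 min.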

[11] = target: 5-hydroxytryptamine receptor 2A (Homo sapiens) (UniProt P28223); test: 5-hydroxytryptamine receptor 2A (HTR2A) small molecule agonists, cell-based qHTS assay (AID 1963587); also: nearly all actives have a fitted effect of over 30% in size
Method in brief: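 Kinetic calcium-flux fluorescence (2 min, 1 sec intervals) after compound addition in agonist mode. HTR2A-CHO cells were cultured 18 h, then dye-loaded 1 h at 37 C.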

[12] = target: Muscarinic acetylcholine receptor M1 (Homo sapiens) (UniProt P11229); test: Cholinergic receptor muscarinic 1 (CHRM1) small molecule antagonists, cell-based qHTS assay (AID 1963588); also: nearly all actives have a fitted effect of over 40% in size; also: potency is read from the fitted curve at half-maximal effect
Sequence of Muscarinic acetylcholine receptor M1 (Homo sapiens) (P11229 whole entry, looked up): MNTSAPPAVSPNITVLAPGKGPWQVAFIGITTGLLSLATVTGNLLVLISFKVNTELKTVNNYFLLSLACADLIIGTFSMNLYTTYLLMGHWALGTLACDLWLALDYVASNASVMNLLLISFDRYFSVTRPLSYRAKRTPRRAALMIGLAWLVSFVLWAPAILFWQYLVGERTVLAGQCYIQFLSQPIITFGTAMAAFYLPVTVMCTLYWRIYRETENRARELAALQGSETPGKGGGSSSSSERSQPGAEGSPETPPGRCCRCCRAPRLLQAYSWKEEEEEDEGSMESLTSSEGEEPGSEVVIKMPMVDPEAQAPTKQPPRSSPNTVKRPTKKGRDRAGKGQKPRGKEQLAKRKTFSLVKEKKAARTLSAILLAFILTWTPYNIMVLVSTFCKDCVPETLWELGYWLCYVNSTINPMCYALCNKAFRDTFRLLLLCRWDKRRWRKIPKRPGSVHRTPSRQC
Method in brief: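 Compounds were tested at 15 concentrations in three independent runs. Dye-loaded CHRM1-CHO cells were exposed 5 min at room temperature before stimulation by acetylcholine added at 50nM. Intracellular calcium was read kinetically on FDSS for 3 min.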

[13] = target: Muscarinic acetylcholine receptor M1 (Homo sapiens) (UniProt P11229); test: Cholinergic receptor muscarinic 1 (CHRM1) small molecule agonists, cell-based qHTS assay (AID 1963589); also: nearly all actives have a fitted effect of over 35% in size
Method in brief: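 Agonist-mode calcium-flux screen: compounds at 15 concentrations, three independent runs, were pin-transferred onto dye-loaded human CHRM1-CHO cells. Fluorescence was then recorded kinetically every second over minutes.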

[14] = cAMP Responsive Elements (CRE) small molecule agonists, cell-based qHTS assay (AID 1963590)
Method in brief: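 Agonist mode: compound added to CRE-bla HEK 293T cells (2,000/well, 18 h after plating) for 3 h at 37 C/5% CO2. Reporter activity detected via FRET beta-lactamase substrate, 2 h room-temperature loading.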

[15] = cAMP Responsive Elements (CRE) small molecule antagonists, cell-based qHTS assay (AID 1963591; active = well fitted inhibition curve with a large enough effect in the signal ratio in the repeat runs, not every such curve was filed as active; the % refers to the signal ratio)
Method in brief: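 Antagonist mode: compounds are added alongside the adenylyl cyclase activator NKH477 (0.25 uM final) to CRE-bla HEK293T cells for 3 h. LiveBLAzer FRET substrate, 2 h at room temperature, reports bla expression.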

[16] = target: Beta-2 adrenergic receptor (Homo sapiens) (UniProt P07550); test: Adrenergic beta2 receptor (ADRB2) small molecule antagonists, cell-based qHTS assay (AID 1963592); also: series mostly up to about 92 µM; nearly all actives have a fitted effect of over 50% in size
Sequence of Beta-2 adrenergic receptor (Homo sapiens) (P07550 whole entry, looked up): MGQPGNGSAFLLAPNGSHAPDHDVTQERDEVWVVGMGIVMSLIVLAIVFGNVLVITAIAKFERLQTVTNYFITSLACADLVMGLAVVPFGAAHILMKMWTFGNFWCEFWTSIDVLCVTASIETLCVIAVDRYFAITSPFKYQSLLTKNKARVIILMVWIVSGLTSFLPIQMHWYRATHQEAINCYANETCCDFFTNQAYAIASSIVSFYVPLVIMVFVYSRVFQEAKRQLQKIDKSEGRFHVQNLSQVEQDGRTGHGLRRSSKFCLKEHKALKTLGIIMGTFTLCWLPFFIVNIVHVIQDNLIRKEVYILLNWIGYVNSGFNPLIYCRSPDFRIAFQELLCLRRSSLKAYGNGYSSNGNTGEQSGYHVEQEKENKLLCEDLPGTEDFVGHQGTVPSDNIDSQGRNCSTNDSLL
Method in brief: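 Assay format: CHO-ADRB2 cells, 18-20hr seeding at 37C/5% CO2, then compound plus 1nM isoproterenol agonist mix for 0.5hr RT. Homogeneous time-resolved fluorescence cAMP detection after 1hr, expressed as 665/615 nm ratio.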

[17] = target: D(2) dopamine receptor (Homo sapiens) (UniProt P14416); test: Dopamine D2 receptor (DRD2) small molecule agonists, cell-based qHTS assay (AID 1963594); also: nearly all actives have a fitted effect of over 35% in size
Sequence of D(2) dopamine receptor (Homo sapiens) (P14416 whole entry, looked up): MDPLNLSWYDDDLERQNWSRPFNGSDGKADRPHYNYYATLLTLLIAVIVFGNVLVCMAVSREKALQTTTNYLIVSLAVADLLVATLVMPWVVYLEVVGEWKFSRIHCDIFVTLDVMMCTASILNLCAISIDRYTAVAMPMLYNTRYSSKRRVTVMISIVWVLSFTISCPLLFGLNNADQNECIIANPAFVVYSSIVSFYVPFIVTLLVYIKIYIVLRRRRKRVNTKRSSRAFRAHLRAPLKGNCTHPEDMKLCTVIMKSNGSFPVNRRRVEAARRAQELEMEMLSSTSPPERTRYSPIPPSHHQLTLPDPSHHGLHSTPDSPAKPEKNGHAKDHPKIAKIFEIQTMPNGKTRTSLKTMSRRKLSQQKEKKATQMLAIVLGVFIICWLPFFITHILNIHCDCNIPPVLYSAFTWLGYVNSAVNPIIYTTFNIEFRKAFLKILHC
Method in brief: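 cAMP accumulation in DRD2-HEK293 cells measured by HTRF after 1 h detection; compounds added 10 min before NKH477 (200nM […]) forskolin-analogue stimulation, 30 min at room temperature, with Ro20-1724 present at 0.1 mM final.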

[18] = target: D(2) dopamine receptor (Homo sapiens) (UniProt P14416); test: Dopamine D2 receptor (DRD2) small molecule antagonists, cell-based qHTS assay (AID 1963595; active = well fitted inhibition curve with a large enough effect in the signal ratio in the repeat runs, with a control signal flat; the % refers to the signal ratio; also: potency is read from the fitted curve at half-maximal effect)
Method in brief: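 Antagonist mode in DRD2-HEK293 cells: after compound addition with 0.1 mM Ro20-1724, cells received quinpirole (12 nM) and NKH477 (200 nM) for 30 min at room temperature; HTRF cAMP read after 1 h detection.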

[19] = Nuclear factor erythroid 2-related factor 2/antioxidant responsive element (Nrf2/ARE) small molecule agonists: luciferase reporter gene qHTS assay in human keratinocytes (AID 1919969); also: nearly all actives have a fitted effect of over 35% in size
[20] = target: Beta-2 adrenergic receptor (Homo sapiens) (UniProt P07550); test: Adrenergic beta2 receptor (ADRB2) small molecule agonists, cell-based qHTS assay (AID 1963593);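 also: CHO cells stably overexpressing human ADRB2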
Method in brief: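 CHO cells stably over-expressing ADRB2 were plated overnight at 37C, then dosed with compounds plus a stimulation mix containing 100uM IBMX and 25uM Ro-20-1724 for 0.5hr at room temperature. cAMP was measured by HTRF competition, 1hr.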

| Structure (SMILES) | Potency [1] | outcome [2] | outcome [3] | Potency [4] | Potency [5] | Potency [6] | Potency [7] | Potency [8] | Potency [9] | Potency [10] | Potency [11] | Potency [12] | Potency [13] | Potency [14] | Potency [15] | Potency [16] | Potency [17] | Potency [18] | Potency [19] | Potency [20] |
| --- | --- | --- | --- | --- | --- | --- | --- | --- | --- | --- | --- | --- | --- | --- | --- | --- | --- | --- | --- | --- |
| O=C(O)C(O)[C@H](O)[C@@H](O)[C@H](O)[C@H](O)CO (stereo not given in full) | inactive | inactive | inactive | inactive | inactive | inactive | inactive | inactive | inactive | inactive | inactive | inactive | inactive | inactive | inactive | inactive | inactive | inactive |  |  |
| NC(CO)C(=O)NNCc1ccc(O)c(O)c1O (stereo not given) | inactive | inactive | inactive | inactive | inactive | inactive | inactive | inactive | inactive | inactive | inactive | inactive | inactive | inactive | inactive |  |  | inactive |  |  |
| O=C(O)c1cccc(-c2noc(-c3ccccc3F)n2)c1 | inactive | inactive |  | inactive | inactive | 15.8 µM (active) |  |  | inactive |  | inactive | inactive | inactive |  |  | inactive | inactive | inactive | inactive |  |
| Cc1nc(C)nc(N2C[C@@H](C)N(c3ccnc([C@@H](C)O)n3)[C@@H](C)C2)n1 | inactive |  | inactive | inactive | inactive | inactive |  | inactive | inactive | inactive | inactive |  | inactive |  |  | inactive | inactive | inactive | inactive |  |
| C[C@]12CCC(=O)C=C1CC[C@@H]1[C@@H]2CC[C@@]2(C)[C@H]1CC[C@]2(O)C(=O)CO | inactive | inactive | inactive | inactive | inactive | inactive | inactive | inactive | inactive | inactive | inactive | inactive | inactive |  |  | inactive | inactive |  |  | inactive |
| CCCOc1ccccc1-c1nc2n[nH]nc2c(=O)[nH]1 | inactive | inactive | inactive | inactive | inactive | inactive | inactive | inactive | inactive |  |  |  |  |  |  | inactive |  | inactive |  |  |
| CCOC(=O)C1=C(C)NC(C)=C(C(=O)OC)C1c1cccc([N+](=O)[O-])c1 (stereo not given) | inactive | inactive | inactive | inactive | inactive | inactive | inactive | inactive |  |  |  |  |  | inactive | inactive | inactive | inactive | inactive |  |  |
| CC[N+](CC)(CC)CCOc1cccc(OCC[N+](CC)(CC)CC)c1OCC[N+](CC)(CC)CC | inactive | inactive | inactive | inactive | inactive | inactive | inactive | inactive | inactive |  |  |  |  |  |  | inactive | inactive | inactive |  | inactive |
| CCCCCCCCCC(=O)OCC | inactive | inactive | inactive | inactive | inactive | inactive | inactive | inactive | inactive |  | inactive | inactive | inactive | inactive | inactive | inactive | inactive | inactive |  |  |
| CC(C)CCCCCCOC(=O)CCCCC(=O)OCCCCCCC(C)C | inactive | inactive | inactive | inactive | inactive | inactive | inactive | inactive | inactive |  | inactive | inactive | inactive | inactive | inactive | inactive |  | inactive |  |  |
| CCn1nc(Cc2ccccc2)cc1C1CCN(C[C@H]2C[C@H](N(C)[C@@H](C(=O)O)C(C)C)C[C@@H]2c2cccc(F)c2)CC1 | inactive | inactive | inactive | inactive | inactive | inactive | inactive | inactive |  | inactive | inactive | inactive | inactive |  |  | inactive | inactive |  |  |  |
| CN1CCN(C2Cc3ccccc3Sc3ccc(Cl)cc32)CC1 (stereo not given) | 29.8 µM (active) | inactive | inactive | inactive | inactive | inactive | inactive | inactive |  | 0.041 µM (active) |  | 0.065 µM (active) |  |  | inactive | inactive | inactive | 0.133 µM (active) |  |  |
| Cc1cccc2nccnc12 | inactive | inactive | inactive | inactive | inactive | inactive | inactive | inactive | inactive |  | inactive | inactive |  | inactive | inactive | inactive | inactive | inactive |  |  |
| FC(F)(F)C(F)(F)C(F)(F)C(F)(F)CCI | inactive | inactive | inactive | inactive | inactive | inactive | inactive |  | inactive | inactive | inactive | inactive | inactive | inactive | inactive | inactive |  | inactive |  | inactive |
| C=CCCCC | inactive | inactive | inactive | inactive | inactive | inactive | inactive |  | inactive | inactive | inactive | inactive | inactive | inactive | inactive | inactive | inactive | inactive |  |  |
